In PubChem BioAssay AID488893 (Broad Institute, 2010):
Measured potencies and affinities stand elsewhere. The source made the active and inactive calls.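 How the source made its calls: active means falling signal whose fitted half-maximal dose is at most ten times the top valid tested dose; inconclusive means flat curve with 30 to 70% inhibition, or poor fit; inactive means the rest, including changes in the wrong direction.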

Assay: single-agent antifungal toxicity in C. albicans – CaCi-2 strain, Alamar Blue, dry powder, set 2, counter-screen for antifungal drug resistance project, dose response (AID 488893)
Conditions: C. albicans CaCi-2 (fluconazole-resistant clinical isolate) growth, Alamar Blue fluorescence, 48 h; series mostly up to 26 µM

| SMILES | outcome |
| --- | --- |
| O=C(c1ccc(Cl)cc1)N1CCCN(c2ccnc3cc(Cl)ccc23)CC1 | inactive |
| O=C(c1cccc(Cl)c1)N1CCN(c2ccnc3cc(Cl)ccc23)CC1 | inactive |
| O=C(c1ccc(Cl)cc1)N1CCNCC1 | inactive |
| CC(C)C(=O)N1CCN(c2ccnc3cc(Cl)ccc23)CC1 | inactive |
| O=C(Nc1ccc(Cl)cc1)N1CCN(c2ccnc3cc(Cl)ccc23)CC1 | inactive |
| O=C(O)Cn1nc(-c2ccccc2)c2ccccc21 | inactive |
| O=C(c1ccc(Cl)cc1)N1CCN(c2cccnc2)CC1 | inactive |
| CC1CN(c2ccnc3cc(Cl)ccc23)CCN1C(=O)c1ccc(Cl)cc1 (stereo not given) | inactive |
| O=C(C1CCC1)N1CCN(c2ccnc3cc(Cl)ccc23)CC1 | inactive |
| CC(C)CC(=O)N1CCN(c2ccnc3cc(Cl)ccc23)CC1 | inactive |
| O=C(c1ccc(Cl)cc1)N1CCN(c2ccccn2)CC1 | inactive |
| O=C(c1ccc(Cl)cc1)N1CCN(c2ccncc2)CC1 | inactive |
| O=C(c1ccc(Cl)cn1)N1CCN(c2ccnc3cc(Cl)ccc23)CC1 | inactive |
| O=C(c1ccc(Cl)cc1)C1CCN(c2ccnc3cc(Cl)ccc23)CC1 | inactive |
| CCCC(=O)N1CCN(c2ccnc3cc(Cl)ccc23)CC1 | inactive |
| O=C(c1ccc(Cl)cc1)N1CCN(c2ncnc3nc[nH]c23)CC1 | inactive |
| Cc1cc(N2CCN(C(=O)c3ccc(Cl)cc3)CC2)c2ccc(F)cc2n1 | inactive |
| O=C(C1CCCC1)N1CCN(c2ccnc3cc(Cl)ccc23)CC1 | inactive |
| Clc1ccc2c(N3CCNCC3)ccnc2c1 | inactive |
| O=C(C1CCCCC1)N1CCN(c2ccnc3cc(Cl)ccc23)CC1 | inactive |
